DT40 TDP1 CPT = growth inhibition of DT40 Tdp1-/-;hTDP1 cells with camptothecin (screen for TDP1 inhibitors). chicken DT40 Tdp1-/-;hTDP1 cells + 20 nM CPT, ATP luminescence, 48 h. Potency, µM (highest dose often 46.2 µM), for inactives: top-dose activity change, negative = growth inhibition, actives largely listed as inhibitors. 12% of 420,000 active. AID 686979; note: potency is the fitted concentration of half-maximal effect; nearly all actives have a fitted effect of over 55% in size
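Cell growth measured by CellTiter-Glo luminescence after a minimum 48 h, 37 C compound exposure with 20 nM CPT in Tdp1-knockout DT40 cells stably expressing hTDP1, seeded 400/well; qHTS titration format.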
Giardia kill = Giardia lamblia killing; Giardia lamblia trophozoite viability; activity change, % at 7.66 µM, hits read low; 0.15% of 340,000 active; AID 540267; in the data active = activity change below about -80%; inconclusive = between about -30% and that limit;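 note: parasites exposed to compound for two days anaerobically before the ATP read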
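Each well holds 100 Giardia trophozoites and compound. After two days (48 hrs) at 37 deg C in anaerobic conditions, ATP is quantified by luminescence.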
IL1B secr inh = blocks inflammasome-driven IL-1 beta release; THP-1 LPS/ATP IL-1B secretion, AlphaLISA, 16 h; active compounds read low; activity change, % at 57.5 µM; 4.7% of 360,000 active; in the data active = activity change below about -50%; inconclusive = mostly about -30% to -49%
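Secreted IL-1B measured by AlphaLISA bead assay after 16 h compound exposure of THP-1 cells; compounds (final up to 57.5 uM) added 1 h before LPS (250 ng/mL) and ATP (1.25 mM) stimulation; lower signal means less secretion.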
DT40 TDP1 no CPT = qHTS for Inhibitors of human tyrosyl-DNA phosphodiesterase 1 (TDP1): qHTS in cells in absence of CPT | DT40 Tdp1-/- hTDP1 cells, no CPT, ATP luminescence, 48 h | Potency, µM (series often up to 46.2 µM), without a hit: at the highest dose activity change, negative = growth inhibition, actives largely listed as inhibitors | 15% of 420,000 active; note: potency is the fitted concentration of half-maximal effect; nearly all actives have a fitted effect of over 55% in size
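Readout: luminescence from CellTiter-Glo after 30 min in the dark at RT. Cells: DT40 Tdp1-/- with stable hTDP1, 400/well. Exposure: compounds alone, ≥48 hr, 37 °C.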
ELG1 DNA repair = ELG1-dependent DNA repair inhibition. AID 504467. 2.3% of 330,000 active. Potency, µM (doses to about 46.1 µM), for the others: at the top dose activity change, negative = inhibition, actives largely listed as inhibitors. HEK293T ELG1-luciferase reporter, luminescence, 16 h; DNA damage induced by 5-fluorouridine; note: potency is the fitted concentration of half-maximal effect; nearly all actives have a fitted effect of over 55% in size
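Overnight (16 hr) co-exposure of 2,000 cells/well to 5-fluorouridine and compound at 37 °C preceded detection. Luciferase was quantified via ONE-Glo luminescence; loss of signal denotes inhibition.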
TDP1 block = inhibitors of human tyrosyl-DNA phosphodiesterase TDP1; recombinant TDP1, AlphaScreen DNA substrate cleavage; Potency, µM (top dose mostly 130 µM), for inactives: at the highest dose activity change, negative = inhibition, usual class: inhibitors; 0.28% of 350,000 active; AID 485290; note: potency is the fitted concentration of half-maximal effect; nearly all actives have a fitted effect of over 40% in size
Target sequence (Q9NUW8 whole entry, looked up): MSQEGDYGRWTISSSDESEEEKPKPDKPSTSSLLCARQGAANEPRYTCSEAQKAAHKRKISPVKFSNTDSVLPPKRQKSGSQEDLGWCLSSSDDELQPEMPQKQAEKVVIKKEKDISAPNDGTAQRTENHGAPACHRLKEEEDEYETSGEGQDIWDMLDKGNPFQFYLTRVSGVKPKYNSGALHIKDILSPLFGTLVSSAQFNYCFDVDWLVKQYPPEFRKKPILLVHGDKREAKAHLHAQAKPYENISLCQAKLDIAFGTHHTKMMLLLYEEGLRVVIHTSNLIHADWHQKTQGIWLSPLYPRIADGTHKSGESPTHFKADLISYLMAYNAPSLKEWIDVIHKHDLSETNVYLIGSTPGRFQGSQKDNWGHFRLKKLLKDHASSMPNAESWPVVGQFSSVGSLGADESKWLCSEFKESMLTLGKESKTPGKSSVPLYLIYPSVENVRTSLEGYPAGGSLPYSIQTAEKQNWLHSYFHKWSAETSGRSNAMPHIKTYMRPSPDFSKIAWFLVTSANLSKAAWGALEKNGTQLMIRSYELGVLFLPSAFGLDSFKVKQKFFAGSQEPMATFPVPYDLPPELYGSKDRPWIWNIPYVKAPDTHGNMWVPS
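E. coli-derived human Tdp1, 1 nM final. Cpd preinc 15 min RT; substrate 15 nM final, 5 min RT; AS bead mix 10 ug/ml final, 10 min RT. Signal loss = tyrosine-FITC cleavage. No-enzyme wells = max signal.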
Starred values were filed as active, the others as inactive; u = inconclusive; x = not tested or not shown; [ ] = another dose, or the depositor's remark. Compounds with a hit are over-represented: about 19% of the library has one in this group of screens. Unless noted, calls come from the whole dose curve; as a rule, active = well fitted curve in the direction sought with a large enough effect; inconclusive = small, poorly fitted or top-dose-only effect, or another doubt; inactive = no such curve, though single readings can be large; an effect the other way counts as inactive or inconclusive. % is set by controls: 0 for no effect and ±100 for the full control effect.

SMILES	DT40 TDP1 CPT	Giardia kill	IL1B secr inh	DT40 TDP1 no CPT	ELG1 DNA repair	TDP1 block
CC1CCN(CCCNS(=O)(=O)c2ccc3c(c2)CCN3C(=O)C2CC2)CC1	-22.8%	-5.1	-1.4	-8.1%	2.0%	0.9%
Cc1cc(C)n(-c2nc3ccccc3nc2N2CCN(C(=O)c3ccc(Cl)cc3)CC2)n1	u	2.9	-58.7*	u	3.9%	-2.2%
CCOc1ccc(-n2c(SCC(=O)Nc3ccc4c(c3)OCCO4)nc3c([nH]c4ccccc43)c2=O)cc1	u	x	x	-26.6%	x	4.4%
N=c1n(CCO)c2ccccc2n1CCOc1ccc(Cl)cc1Cl	6.51µM*	-1.9	-102.0*	5.8µM*	1.9%	6.1%
CCc1ccc(NC(=O)c2cc(S(=O)(=O)N3CCCCC3)c[nH]2)cc1	x	x	x	x	x	0.0%
CN(C)CCN(C(=O)c1ccc2ccccc2c1)c1nc2cc3c(cc2s1)OCO3	u	x	-4.6	23.1µM*	x	x
CCOc1ccc(N(CC(=O)NCCc2ccccc2)C(=O)CCC(=O)Nc2cc(C)ccn2)cc1	u	19.2	-9.3	u	-6.1%	x
CCc1cccc2c(C(=O)CN3C(=O)C(=O)N(C4CCCC4)C3=O)c[nH]c12	u	3.1	-6.9	-18.3%	0.7%	2.1%
CCCCOc1ccccc1C1CC(=O)Nc2cc(OC)c(OC)cc21 (stereo not drawn)	u	x	x	u	x	6.4%
O=c1[nH]c(-c2ccccn2)cc2ccccc12	-27.6%	1.4	-55.6*	-21.3%	u	7.6%
O=C(O)c1cc(-c2cccnc2)nc2ccc(Br)cc12	u	24.2	36.5	22.4%	-6.2%	1.2%
O=S1(=O)CC(N2CCN(Cc3ccccc3F)CC2)CN1Cc1cn(Cc2cccc(Cl)c2)nn1 (stereo not drawn)	u	x	-7.1	20.6µM*	x	x
Cc1ccc(S(=O)(=O)N2[C@H](CC(=O)OCc3ccccc3)OC[C@@H]2C)cc1	-29.5%	x	21.7	u	x	x
CCCCCC(=O)Nc1cc(S(=O)(=O)N2CCOCC2)ccc1N1CCCCC1	u	20.1	-21.0	20.6µM*	12.8%	0.7%
Cc1nnc2c3ccccc3nc(N3CCN(c4cccc(Cl)c4)CC3)n12	13µM*	x	x	11.6µM*	x	5.6%
CC(=O)N1CCOc2cc(S(=O)(=O)N(C)Cc3ccccc3)c(Cl)cc21	x	x	x	x	x	1.3%
COc1ccc(NC(=O)C2(C)CCN2C(=O)c2ccc(C(C)(C)C)cc2)cc1OC (stereo not drawn)	13µM*	x	7.5	10.3µM*	x	x
O=S(=O)(c1ccc2c(c1)OCCO2)N1CCN(S(=O)(=O)c2cccc[n+]2[O-])CC1	x	x	x	x	x	0.2%
COCC(C)NC(=O)NC1(C(F)(F)F)Oc2ccc(Cl)cc2O1 (stereo not drawn)	13µM*	-13.4	58.0	13µM*	-2.3%	-5.2%
O=C(O)CCCN1C(=O)/C(=C\c2ccco2)SC1=S	3.8%	3.7	u	12.9%	-6.1%	22.4µM*
COc1cc(OC)c2c(c1C(CCN1CCCC1)c1ccc(N(C)C)cc1)OC(=O)CC2c1ccc(N(C)C)cc1 (stereo not drawn)	x	-4.4	x	x	x	26.8%
CN(C)c1ncnc2sc(-c3ccccc3)cc12	u	-12.9	-55.4*	-23.0%	u	2.3%
CCOC(=O)c1cc(-c2ccccc2)n(CC(=O)NCc2ccc(C)cc2)c1C	u	x	x	8.2µM*	x	-0.9%
CCC(CO)Oc1cc(NCc2ccc(O)cc2)c2ncn(C(C)C)c2c1 (stereo not drawn)	u	9.0	-11.3	-15.4%	u	3.7%
COc1ccc2[nH]cc(CCNc3ccnc(-c4cccc(NS(C)(=O)=O)c4)n3)c2c1	u	x	x	10.3µM*	x	3.6%
SMILES	DT40 TDP1 CPT	Giardia kill	IL1B secr inh	DT40 TDP1 no CPT	ELG1 DNA repair	TDP1 block
NC(=O)c1c(NC(=O)CS(=O)(=O)c2ccc(Cl)cc2)sc2c1CCCC2	u	x	x	u	x	7.8%
O=C(COC(=O)CCNS(=O)(=O)c1ccccc1)Nc1ccc(OC(F)F)cc1	3.1%	8.7	6.4	28.2%	9.5%	0.2%
CCc1cc[n+](C2=C([O-])c3ccccc3C(=O)/C2=N\S(=O)(=O)c2cccs2)cc1	2.31µM*	-21.7	-85.9*	5.17µM*	16.4µM*	5.3%
CCCCNC(=O)C1(C)CCCCN1C(=O)c1ccc2c(c1)C(C)(C)CCC2(C)C (stereo not drawn)	3.66µM*	x	-4.8	2.06µM*	x	x
N=C(N)SCCN	23.1µM*	-8.9	21.3	14.6µM*	0.8%	-4.3%[56.1 µM]
O=C(NCCCN1CCOCC1)c1ccc(CNS(=O)(=O)c2ccc(F)cc2)cc1	-21.6%	13.6	8.7	-29.7%	5.3%	-1.9%
Cc1cn([C@H]2C[C@H](O)[C@@H](/C=C/C(=O)NCCc3ccc4c(c3)OCO4)O2)c(=O)[nH]c1=O	0.6%	x	-10.1	6.7%	x	x
CC1CCC(C(C)C)C(OCC(O)CNC(C)C)C1 (stereo not drawn)	23.1µM*	38.1	-10.4	u	u	x
Cc1c(CCOC(=O)c2ccc(Cl)cc2Cl)sc[n+]1CC(=O)c1ccc(Br)cc1	u	-0.6	u	18.4µM*	u	2.8%
O=C(NCc1cccnc1)c1ccc(COc2ccccc2Cl)o1	u	31.8	0.0	13µM*	5.5%	0.0%
COc1ccc(/C=C/C(=O)OCC(=O)NC2CC2)c(OC)c1	u	-14.1	-18.7	2.2%	13.2%	0.6%
CC(C)(C)Nc1nc2cc([N+](=O)[O-])ccc2o1	-16.8%	u	4.4	-23.4%	u	4.2%
COc1ccc(C23CC4CC(CC(C4)C2)C3)cc1C(=O)NCCN(C)C	20.6µM*	-17.2	-12.6	8.2µM*	-16.7%	x

Assay outcomes: PubChem, National Center for Advancing Translational Sciences (NCATS)
